Data as given in PubChem BioAssay AID1159580 (chemical genetic matrix, 2015).
Hit rate of the full screen: of about 5,500 compounds, about 2,000 (36%) were called active. Roughly 18% stayed inconclusive and do not appear here. Rule as the data show it: active = normalized growth mostly below about 0.91 (no sharp cut-off); inconclusive = no clear call, values can overlap the other calls; inactive = mostly above about 0.92. This is one part of the list.

Assay: chemical genetic growth profiling, strain panel (AID 1159580);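 also: tested at 20 µM; growth read once vehicle control cultures reached saturation at 30 °C; 1 = growth at the plate median or of vehicle wells; lower values mean less growth of the strain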
Conditions: growth OD
[1] = S. cerevisiae deletion strains, locus YAL013W, strain DEP1, stronger effect = lower value
[2] = S. cerevisiae deletion strains, locus YAL040C, strain CLN3, stronger effect = lower value
[3] = S. cerevisiae deletion strains, locus YCL061C, strain MRC1 (second series), stronger effect = lower value
[4] = S. cerevisiae deletion strains, locus YDR363W, strain ESC2, stronger effect = lower value
[5] = S. cerevisiae deletion strains, locus YER002W, strain NOP16, stronger effect = lower value
[6] = S. cerevisiae deletion strains, locus YJR075W, strain HOC1, stronger effect = lower value
[7] = S. cerevisiae deletion strains, locus YMR263W, strain SAP30, stronger effect = lower value
[8] = S. cerevisiae deletion strains, locus YNL175C, strain NOP13, stronger effect = lower value
[9] = S. cerevisiae deletion strains, locus YNL197C, strain WHI3, stronger effect = lower value
[10] = S. cerevisiae deletion strains, locus YNL224C, strain SQS1, stronger effect = lower value
[11] = S. cerevisiae deletion strains, locus YOR083W, strain WHI5 (second series), stronger effect = lower value
[12] = S. cerevisiae deletion strains, locus YPL055C, strain LGE1, stronger effect = lower value
[13] = S. cerevisiae deletion strains, locus YGR078C, strain PAC10, stronger effect = lower value
[14] = S. cerevisiae deletion strains, locus YNL153C, strain GIM3, stronger effect = lower value
[15] = S. cerevisiae deletion strains, locus YAR019C, strain CDC15, stronger effect = lower value
[16] = S. cerevisiae deletion strains, locus YBL105C, strain PKC1, stronger effect = lower value
[17] = S. cerevisiae deletion strains, locus YBR135W, strain CKS1, stronger effect = lower value
[18] = S. cerevisiae deletion strains, locus YBR136W, strain MEC1, stronger effect = lower value
[19] = S. cerevisiae deletion strains, locus YBR160W, strain CDC28, stronger effect = lower value
[20] = S. cerevisiae deletion strains, locus YDL017W, strain CDC7, stronger effect = lower value
[21] = S. cerevisiae deletion strains, locus YDL028C, strain MPS1, stronger effect = lower value
[22] = S. cerevisiae deletion strains, locus YDL101C, strain DUN1, stronger effect = lower value
[23] = S. cerevisiae deletion strains, locus YDL108W, strain KIN28, stronger effect = lower value
[24] = S. cerevisiae deletion strains, locus YDL132W, strain cdc53, stronger effect = lower value
[25] = S. cerevisiae deletion strains, locus YDL214C, strain PRR2, stronger effect = lower value
[26] = S. cerevisiae deletion strains, locus YDR052C, strain DBF4, stronger effect = lower value
[27] = S. cerevisiae deletion strains, locus YDR054C, strain cdc34, stronger effect = lower value
[28] = S. cerevisiae deletion strains, locus YDR226W, strain ADK1, stronger effect = lower value
[29] = S. cerevisiae deletion strains, locus YDR477W, strain SNF1, stronger effect = lower value
[30] = S. cerevisiae deletion strains, locus YER123W, strain YCK3, stronger effect = lower value
[31] = S. cerevisiae deletion strains, locus YER133W, strain GLC7, stronger effect = lower value
[32] = S. cerevisiae deletion strains, locus YFL009W, strain cdc4, stronger effect = lower value
[33] = S. cerevisiae deletion strains, locus YFL029C, strain CAK1, stronger effect = lower value
[34] = S. cerevisiae deletion strains, locus YFR003C, strain YPI1, stronger effect = lower value
[35] = S. cerevisiae deletion strains, locus YFR019W, strain FAB1, stronger effect = lower value
[36] = S. cerevisiae deletion strains, locus YFR028C, strain CDC14, stronger effect = lower value
[37] = S. cerevisiae deletion strains, locus YGR040W, strain KSS1, stronger effect = lower value
[38] = S. cerevisiae deletion strains, locus YGR052W, strain FMP48, stronger effect = lower value
[39] = S. cerevisiae deletion strains, locus YGR092W, strain DBF2, stronger effect = lower value
[40] = S. cerevisiae deletion strains, locus YHR030C, strain SLT2, stronger effect = lower value
[41] = S. cerevisiae deletion strains, locus YHR079C, strain IRE1, stronger effect = lower value
[42] = S. cerevisiae deletion strains, locus YHR082C, strain KSP1, stronger effect = lower value
[43] = S. cerevisiae deletion strains, locus YHR205W, strain SCH9, stronger effect = lower value
[44] = S. cerevisiae deletion strains, locus YIL147C, strain SLN1, stronger effect = lower value
[45] = S. cerevisiae deletion strains, locus YJL095W, strain BCK1, stronger effect = lower value
[46] = S. cerevisiae deletion strains, locus YJL128C, strain PBS2, stronger effect = lower value
[47] = S. cerevisiae deletion strains, locus YJL157C, strain FAR1, stronger effect = lower value
[48] = S. cerevisiae deletion strains, locus YJR016C, strain ILV3, stronger effect = lower value
[49] = S. cerevisiae deletion strains, locus YJR066W, strain TOR1 (second series), stronger effect = lower value
[50] = S. cerevisiae deletion strains, locus YJR066W, strain TOR1, stronger effect = lower value
[51] = S. cerevisiae deletion strains, locus YKL048C, strain ELM1, stronger effect = lower value
[52] = S. cerevisiae deletion strains, locus YKL067W, strain YNK1, stronger effect = lower value
[53] = S. cerevisiae deletion strains, locus YKL101W, strain HSL1, stronger effect = lower value
[54] = S. cerevisiae deletion strains, locus YKL193C, strain SDS22, stronger effect = lower value
[55] = S. cerevisiae deletion strains, locus YKL203C, strain TOR2, stronger effect = lower value
[56] = S. cerevisiae deletion strains, locus YLR113W, strain HOG1, stronger effect = lower value
[57] = S. cerevisiae deletion strains, locus YLR133W, strain CKI1, stronger effect = lower value
[58] = S. cerevisiae deletion strains, locus YLR403W, strain SFP1, stronger effect = lower value
[59] = S. cerevisiae deletion strains, locus YML070W, strain DAK1, stronger effect = lower value
[60] = S. cerevisiae deletion strains, locus YMR001C, strain CDC5, stronger effect = lower value
[61] = S. cerevisiae deletion strains, locus YMR205C, strain PFK2 (second series), stronger effect = lower value
[62] = S. cerevisiae deletion strains, locus YMR277W, strain FCP1, stronger effect = lower value
[63] = S. cerevisiae deletion strains, locus YNL006W, strain LST8, stronger effect = lower value
[64] = S. cerevisiae deletion strains, locus YNL020C, strain ARK1, stronger effect = lower value
[65] = S. cerevisiae deletion strains, locus YNL161W, strain CBK1, stronger effect = lower value
[66] = S. cerevisiae deletion strains, locus YNL183C, strain NPR1, stronger effect = lower value
[67] = S. cerevisiae deletion strains, locus YNL207W, strain RIO2, stronger effect = lower value
[68] = S. cerevisiae deletion strains, locus YNL222W, strain SSU72, stronger effect = lower value
[69] = S. cerevisiae deletion strains, locus YNL307C, strain MCK1 (second series), stronger effect = lower value
[70] = S. cerevisiae deletion strains, locus YOL078W, strain AVO1, stronger effect = lower value
[71] = S. cerevisiae deletion strains, locus YOL136C, strain PFK27, stronger effect = lower value
[72] = S. cerevisiae deletion strains, locus YOR061W, strain CKA2, stronger effect = lower value
[73] = S. cerevisiae deletion strains, locus YOR119C, strain RIO1, stronger effect = lower value
[74] = S. cerevisiae deletion strains, locus YOR231W, strain MKK1, stronger effect = lower value
[75] = S. cerevisiae deletion strains, locus YOR329C, strain SCD5, stronger effect = lower value
[76] = S. cerevisiae deletion strains, locus YPL031C, strain PHO85, stronger effect = lower value
[77] = S. cerevisiae deletion strains, locus YPL153C, strain RAD53, stronger effect = lower value
[78] = S. cerevisiae deletion strains, locus YPL204W, strain HRR25, stronger effect = lower value
[79] = S. cerevisiae deletion strains, locus YPL209C, strain IPL1, stronger effect = lower value
[80] = S. cerevisiae deletion strains, locus YPL256C, strain CLN2, stronger effect = lower value
[81] = S. cerevisiae deletion strains, locus YPR025C, strain CCL1, stronger effect = lower value
[82] = S. cerevisiae deletion strains, locus YPR106W, strain ISR1, stronger effect = lower value
[83] = S. cerevisiae deletion strains, locus YPR111W, strain DBF20, stronger effect = lower value
[84] = S. cerevisiae deletion strains, strain NNK1, stronger effect = lower value
[85] = S. cerevisiae deletion strains, strain TSCII, stronger effect = lower value

Measured: normalized growth

O=P(O)(O)C(Cl)(Cl)P(=O)(O)O
inactive: [1] 1.01 | [2] 0.972 | [3] 0.995 | [4] 1.04 | [5] 1.01 | [6] 1.03 | [7] 1 | [8] 1 | [9] 0.968 | [10] 1.02 | [11] 0.973 | [12] 1.02

CC12NC(Cc3ccccc31)c1ccccc12 (stereo not given)
inactive: [2] 0.983 | [3] 0.984 | [4] 1.04 | [5] 1.01 | [13] 0.992 | S. cerevisiae deletion strains, locus YNL128W, strain TEP1, stronger effect = lower value 1.06 | [14] 0.997 | [8] 1 | [9] 1.01 | [10] 0.988 | [11] 1 | [12] 1.01

CC1(C)CC(=O)C=C(Sc2nc3ccccc3o2)C1
inactive: [15] 0.966 | [16] 0.968 | [17] 0.955 | [18] 0.965 | [19] 0.962 | [20] 0.974 | [21] 0.965 | [22] 0.958 | [23] 0.961 | [24] 0.947 | [25] 0.933 | [26] 0.984 | [27] 0.949 | [28] 0.967 | [29] 0.949 | [30] 0.926 | [31] 0.979 | [32] 0.953 | [33] 0.965 | [34] 0.971 | [35] 0.941 | [36] 0.957 | [37] 0.945 | [38] 0.916 | [39] 0.739 | [40] 0.983 | [41] 0.955 | [42] 0.992 | [43] 0.861 | [44] 0.962 | [45] 0.837 | [46] 0.924 | [47] 0.951 | [48] 0.952 | [49] 0.875 | [50] 0.946 | [51] 0.961 | [52] 0.946 | [53] 0.925 | [54] 0.953 | [55] 0.99 | [57] 0.938 | [58] 0.901 | [59] 0.927 | [60] 0.961 | [61] 0.948 | [62] 0.956 | [63] 0.974 | [64] 0.944 | [65] 0.967 | [66] 0.951 | [67] 0.948 | [68] 0.964 | [69] 0.873 | [70] 0.947 | [71] 0.907 | [72] 0.955 | [73] 1.01 | [74] 0.902 | [75] 0.97 | [76] 0.946 | [77] 0.949 | [78] 0.935 | [79] 0.965 | [80] 0.967 | [81] 0.968 | [82] 0.964 | [83] 0.939 | [84] 0.961 | [85] 0.956
active: [56] 0.832

Cc1onc(-c2c(Cl)cccc2Cl)c1-c1nc(-c2ccc3c(c2)OCCO3)cs1
inactive: [1] 1.01 | S. cerevisiae deletion strains, locus YBR229C, strain ROT2, stronger effect = lower value 1.01 | S. cerevisiae deletion strains, locus YCL061C, strain MRC1, stronger effect = lower value 1 | [22] 1.01 | S. cerevisiae deletion strains, locus YDR150W, strain NUM1, stronger effect = lower value 1.03 | S. cerevisiae deletion strains, locus YEL061C, strain CIN8, stronger effect = lower value 1.02 | [13] 0.991 | [40] 0.998 | S. cerevisiae deletion strains, locus YHR087W, strain rtc3, stronger effect = lower value 1.01 | S. cerevisiae deletion strains, locus YJL187C, strain SWE1, stronger effect = lower value 1 | S. cerevisiae deletion strains, locus YJR043C, strain POL32, stronger effect = lower value 1.01 | [6] 0.99 | S. cerevisiae deletion strains, locus YLR039C, strain RIC1, stronger effect = lower value 0.959 | S. cerevisiae deletion strains, locus YLR058C, strain SHM2 (second series), stronger effect = lower value 1.01 | S. cerevisiae deletion strains, locus YLR085C, strain ARP6, stronger effect = lower value 0.973 | S. cerevisiae deletion strains, locus YLR262C, strain YPT6, stronger effect = lower value 1 | S. cerevisiae deletion strains, locus YML094W, strain GIM5, stronger effect = lower value 0.991 | S. cerevisiae deletion strains, locus YMR219W, strain ESC1, stronger effect = lower value 1 | [7] 0.993 | S. cerevisiae deletion strains, locus YMR307W, strain GAS1, stronger effect = lower value 0.946 | [14] 0.997 | S. cerevisiae deletion strains, locus YNL298W, strain CLA4 (second series), stronger effect = lower value 0.987 | S. cerevisiae deletion strains, locus YNL322C, strain KRE1, stronger effect = lower value 1.02 | S. cerevisiae deletion strains, locus YNR030W, strain Alg12, stronger effect = lower value 1.02 | S. cerevisiae deletion strains, locus YOL006C, strain TOP1, stronger effect = lower value 0.999 | [12] 1.04 | S. cerevisiae deletion strains, locus YPL241C, strain CIN2, stronger effect = lower value 1.02 | S. cerevisiae deletion strains, locus YPR135W, strain CTF4, stronger effect = lower value 0.934 | S. cerevisiae strains, strain wild type, stronger effect = lower value 1.01

Oc1c(Cl)cc(Cl)cc1C=Nc1nc(-c2ccc3ccccc3c2)cs1
active: [30] 0.59 | [39] 0.342 | [40] 0.486 | [47] 0.685 | [56] 0.62 | [57] 0.701 | [58] 0.639 | [59] 0.651 | [61] 0.741 | [64] 0.684 | [71] 0.537 | [72] 0.58 | [80] 0.558
inactive: [15] 0.958 | [16] 0.966 | [17] 0.947 | [18] 0.957 | [19] 0.96 | [20] 0.958 | [21] 0.958 | [22] 0.962 | [23] 0.959 | [24] 0.971 | [25] 0.793 | [26] 0.969 | [27] 0.957 | [28] 0.966 | [29] 0.802 | [31] 0.791 | [32] 0.956 | [33] 0.963 | [34] 0.961 | [35] 0.78 | [36] 0.966 | [37] 0.833 | [38] 0.827 | [41] 0.557 | [42] 0.814 | [43] 0.737 | [44] 0.952 | [45] 0.51 | [46] 0.971 | [48] 0.962 | [49] 0.86 | [50] 0.626 | [51] 0.871 | [52] 0.787 | [53] 0.854 | [54] 0.953 | [55] 0.824 | [60] 0.957 | [62] 0.958 | [63] 0.96 | [65] 0.965 | [66] 0.72 | [67] 0.959 | [68] 0.961 | [69] 0.757 | [70] 0.957 | [73] 0.855 | [74] 0.623 | [75] 0.963 | [76] 0.809 | [77] 0.768 | [78] 0.766 | [79] 0.954 | [81] 0.962 | [82] 0.973 | [83] 0.949 | [84] 0.964 | [85] 0.953
